GLP1R cytotox – cytotoxicity counter-screen for GLP-1 receptor inverse agonists | HEK293 cAMP-luciferase reporter cells, luminescence, 24 h | Potency, µM (highest dose often 38.3 µM), hits mostly inhibitors | hit rate 0.13% among 410,000 | AID 624418;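 further: loss of luciferase light is scored as toxicity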
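Step one: seed cells (200 cells/uL, DMEM with 10% Nu serum, 1% pen-strep). Step two: 12-hour incubation at 37 deg C. Step three: pin 23 nL compound, incubate 24 hr. Step four: add luciferase reagent, read luminescence 12 min later.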
GLP1R inv ag – acts as inverse agonist at human GLP-1 receptor; HEK293 GLP-1R CRE-luciferase, luminescence, 24 h; GLP-1R form is constitutively active; AID 624417; Potency, µM (highest dose often 38.3 µM), actives largely listed as inhibitors; P43220; hit rate 1.6% among 410,000; further: nearly all actives have a fitted effect of over 55% in size
Target sequence (P43220 whole entry, looked up): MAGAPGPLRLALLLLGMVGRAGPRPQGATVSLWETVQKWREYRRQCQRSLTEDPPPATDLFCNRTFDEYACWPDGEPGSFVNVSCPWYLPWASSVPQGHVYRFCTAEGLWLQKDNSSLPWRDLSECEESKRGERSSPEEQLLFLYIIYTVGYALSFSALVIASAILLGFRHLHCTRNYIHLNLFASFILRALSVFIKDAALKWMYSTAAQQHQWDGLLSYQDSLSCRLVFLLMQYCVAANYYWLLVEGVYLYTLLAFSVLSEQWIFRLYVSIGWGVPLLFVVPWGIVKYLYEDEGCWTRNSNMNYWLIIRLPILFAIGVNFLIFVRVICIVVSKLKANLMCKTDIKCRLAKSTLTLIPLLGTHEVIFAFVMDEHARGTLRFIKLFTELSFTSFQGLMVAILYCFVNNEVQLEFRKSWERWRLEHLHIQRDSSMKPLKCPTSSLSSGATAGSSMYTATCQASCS
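qHTS in 1536-well format: reporter HEK293 cells expressing constitutive GLP-1R activity in DMEM + 10% Nu serum, 24 hr with compounds at 37 deg C, luminescence read after 12 min with detection reagent.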
Integrin act MD – activates integrin-mediated alleviation for muscular dystrophy | alpha7betagal myoblasts, beta-gal FDG fluorescence, 48 h | Potency, µM (series often up to 38.3 µM), actives largely listed as activators | hit rate 0.064% among 350,000 | AID 624291; further: nearly all actives have a fitted effect of over 60% in size
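alpha7betagal+/- myoblasts (passage 13, 250/well) treated 48 h at 37C with compounds at 1:260 dilution of DMSO stock. Lysed, then beta-galactosidase activity read as FDG fluorescence (ex 480/em 540) after 30 min, with pre-read for autofluorescence.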
GLP-1R agonist – activates the human GLP-1 receptor | P43220 | HEK293 GLP-1R CRE-luciferase, luminescence, 4-6 h; cells express a hypersensitive GLP-1R form | Potency, µM (top dose mostly 45.6 µM), hits mostly activators | hit rate 0.007% among 380,000
BRCA1 expr up – increases BRCA1 expression | MCF7-BRCA1-FFLuc reporter, luminescence, 48 h; response scale: scaled: vehicle 0%, 10 µM genistein 100% | Potency, µM (doses to about 46.1 µM), hits mostly activators | hit rate 1.1% among 380,000 | AID 624202; further: nearly all actives have a fitted effect of over 80% in size
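Quantitative HTS in MCF7 cells stably reporting BRCA1 expression via firefly luciferase. Compound treatment lasts 48 h at 37 °C in phenol-red free MEM. Activation is expressed relative to genistein at 10 microM and DMSO.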
Numbers stand for hits. Hits are enriched below; roughly 2.7% of the tested compounds scored in any of these assays. The call rests on the fitted dose curve; in most records, active means well fitted curve in the direction sought with a large enough effect; inconclusive means small, poorly fitted or top-dose-only effect, or another doubt; inactive means no such curve, though single readings can be large; an effect the other way counts as inactive or inconclusive.

Screening COc1ccccc1OCc1cc(C(=O)N2CC3C[C@@H]4CC2C[C@H](C3)C4)no1 returned GLP1R cytotox inactive, GLP1R inv ag inconclusive, Integrin act MD inactive, GLP-1R agonist inactive and BRCA1 expr up 7.9µM.
For Cc1nc(-c2ccc(Cl)cc2)sc1CCNC(=O)c1ccc(C(F)(F)F)cc1 the results were GLP1R cytotox inactive and GLP1R inv ag inactive.
Screening Cc1nc(N)sc1C(=O)Nc1ccccc1 returned GLP1R cytotox inactive, GLP1R inv ag inactive, Integrin act MD inactive, GLP-1R agonist inactive and BRCA1 expr up inactive.
For CN(C)c1ccc(/C=C2\C=Cc3ccccc32)cc1N the results were BRCA1 expr up inactive.
Screening CCCC1CCc2c(sc(NC(=O)c3cccs3)c2C(N)=O)C1 (configuration not stated) returned GLP1R cytotox inactive, GLP1R inv ag inactive, Integrin act MD inactive, GLP-1R agonist inactive and BRCA1 expr up 11µM.
`CCCCn1cc(S(=O)(=O)c2ccccc2)c(=O)c2cc(F)c(N3CCC(C)CC3)cc21` gave GLP1R cytotox inactive and GLP1R inv ag inactive.
COc1ccc(C(C(=O)NC2CCCCC2)N(C(=O)CCl)c2cccc(Cl)c2)cc1 (configuration not stated) was read as GLP1R cytotox inactive, GLP1R inv ag 2.8µM, Integrin act MD inactive, GLP-1R agonist inactive and BRCA1 expr up inactive.
For Cc1ccc(S(=O)(=O)c2cn(Cc3ccccc3)c3cc(N4CCCC4)c(F)cc3c2=O)cc1 the results were GLP1R cytotox inactive and GLP1R inv ag inactive.
Screening COc1cccc(CN(C)C(=O)C(Cc2ccccc2)NC(=O)c2ccccc2)c1OC (configuration not stated) returned GLP1R cytotox inactive, GLP1R inv ag 8.91µM, Integrin act MD inactive, GLP-1R agonist inactive and BRCA1 expr up inactive.
Screening CCOc1ccc(-c2noc(-c3cccnc3)n2)cc1OC returned GLP1R cytotox inactive, GLP1R inv ag inactive, Integrin act MD inactive, GLP-1R agonist inactive and BRCA1 expr up 8.9µM.
`CCOc1cc(-c2noc(-c3cccnc3)n2)ccc1OC` gave GLP1R cytotox inactive, GLP1R inv ag inactive, Integrin act MD inactive, GLP-1R agonist inactive and BRCA1 expr up inactive.
`O=C(/C=C/c1ccc(OCc2cccc(Cl)c2)cc1)N1CCOCC1` gave GLP1R cytotox inactive, GLP1R inv ag 6.3µM, Integrin act MD inactive, GLP-1R agonist inactive and BRCA1 expr up inactive.
CCOC(=O)C1=C(C)N(CC)C(=S)NC1c1ccc(Cl)cc1 (configuration not stated) was read as GLP1R cytotox inconclusive, GLP1R inv ag 10µM, Integrin act MD inactive, GLP-1R agonist inactive and BRCA1 expr up inactive.
`Cc1ccc(C)c(OCc2cc(C(=O)N3CCN(C4CCCCC4)CC3)no2)c1` gave GLP1R cytotox inactive, GLP1R inv ag inconclusive, Integrin act MD inactive, GLP-1R agonist inactive and BRCA1 expr up inactive.
COc1ccc(C2/C=C\CN(C(=O)c3ccc(C)cc3)[C@H](Cc3ccccc3)C(=O)N2Cc2ccc(F)cc2)cc1 (some centres not stated) was read as GLP1R cytotox inactive, GLP1R inv ag 10µM, Integrin act MD inactive, GLP-1R agonist inactive and BRCA1 expr up inactive.
Screening C=C(C)COc1ccc(-c2[nH]ncc2-c2ccccc2)c(O)c1 returned GLP1R cytotox inactive, GLP1R inv ag inconclusive, Integrin act MD inactive, GLP-1R agonist inactive and BRCA1 expr up inactive.
Screening Clc1ccc(OCc2nc(-c3ccncc3)no2)cc1 returned GLP1R cytotox inactive, GLP1R inv ag inactive, Integrin act MD inactive, GLP-1R agonist inactive and BRCA1 expr up 11µM.
Screening Cc1ccc(-c2nn(-c3ccccc3)cc2C(=O)Nc2ccc(C(=O)O)cc2)cc1 returned GLP1R cytotox inactive, GLP1R inv ag inactive, Integrin act MD inactive, GLP-1R agonist inactive and BRCA1 expr up 10µM.
CCOC(=O)c1cc(-c2ccccc2)n(-c2cccc(C(=O)Nc3cccc(C)c3)c2)c1C was read as GLP1R cytotox inactive and GLP1R inv ag inconclusive.
Screening COCC(=O)N/N=C\c1ccc(OC/C=C/c2ccccc2)c(OC)c1 returned GLP1R cytotox inconclusive, GLP1R inv ag inconclusive, Integrin act MD inactive, GLP-1R agonist inactive and BRCA1 expr up inactive.
CC(/C=N\NC(=O)c1cc(C)oc1C)=C\c1ccccc1 was read as GLP1R cytotox inactive, GLP1R inv ag inactive, Integrin act MD inactive, GLP-1R agonist inactive and BRCA1 expr up 2µM.
For O=C(Nc1cccc(F)c1)Nc1ccc(Cl)cn1 the results were GLP1R cytotox inactive, GLP1R inv ag inactive, Integrin act MD inconclusive, GLP-1R agonist inactive and BRCA1 expr up inactive.
`COc1ccc(COc2cc(-c3cccc(OC)c3)nc3ccc(NC(=O)c4cccnc4)cc23)cc1` gave GLP1R cytotox inactive, GLP1R inv ag 2.8µM, Integrin act MD inactive, GLP-1R agonist inactive and BRCA1 expr up inactive.
O=C(CSc1ncn[nH]1)N1CCCCC1 was read as GLP1R cytotox inactive, GLP1R inv ag inactive, Integrin act MD inactive, GLP-1R agonist inactive and BRCA1 expr up inactive.
Screening CCn1cc(C(=O)N2CCN(c3ccc(OC)cc3)CC2)c(=O)c2cc(S(=O)(=O)N(C)C3CCCCC3)ccc21 returned GLP1R cytotox inactive, GLP1R inv ag inactive, GLP-1R agonist inactive and BRCA1 expr up inactive.
`Nc1nnnn1-c1ccccc1` gave GLP-1R agonist inactive.
`CCOC(=O)Cn1c(=O)n(CC2CCCO2)c2nc(-c3ccc(OCC)cc3)nc(C(N)=O)c21` (configuration not stated) gave GLP1R cytotox inactive, GLP1R inv ag inactive, GLP-1R agonist inactive and BRCA1 expr up inactive.
`Cc1ccc(C)c(N2CCN(C(=O)c3cc4c(=O)n(Cc5cccnc5)ccc4nc3C)CC2)c1` gave GLP1R cytotox inactive and GLP1R inv ag inactive.
`COc1cc(-c2nc(-c3ccccc3)c(-c3ccc(F)cc3)[nH]2)cc2c1OCO2` gave GLP1R cytotox inactive, GLP1R inv ag inconclusive, Integrin act MD inactive, GLP-1R agonist inactive and BRCA1 expr up inactive.
For Cc1nc(-c2ccc(C(=O)Nc3ccc(F)cc3)cc2)cs1 the results were GLP1R cytotox inactive, GLP1R inv ag inactive, Integrin act MD inactive, GLP-1R agonist inactive and BRCA1 expr up inconclusive.
CC1(C)SC(=S)N(/N=C/c2ccc(O)cc2)C1N(O)C(=O)Nc1ccc([N+](=O)[O-])cc1 (configuration not stated) was read as GLP1R cytotox inactive, GLP1R inv ag 2.82µM, Integrin act MD inactive, GLP-1R agonist inactive and BRCA1 expr up inactive.
O=C(CN1C(=O)CCSc2ccc(S(=O)(=O)N3CCCC3)cc21)Nc1cccc(Cl)c1 was read as GLP1R cytotox inactive and GLP1R inv ag inactive.
Screening Cc1ccc(C(=O)c2cn(CC(=O)NCc3ccccc3Cl)c3nc(C)ccc3c2=O)cc1 returned GLP1R cytotox inactive and GLP1R inv ag inactive.
`CN(C)CCC=C1c2ccccc2C=Cc2ccccc21` gave GLP1R cytotox inconclusive, GLP1R inv ag inconclusive, GLP-1R agonist inactive and BRCA1 expr up inactive.
`Cc1cc(C(=O)COC(=O)c2ccc(O)cc2)c(C)n1Cc1ccco1` gave GLP1R cytotox inactive, GLP1R inv ag inconclusive, Integrin act MD inactive, GLP-1R agonist inactive and BRCA1 expr up 2.82µM.

Assay outcomes from PubChem.
